According to PubChem BioAssay:
Calls of active or inactive are those of the source. Unless noted, the rule behind the calls is not given here.

Columns and labels:
[1] = compounds binding Alexa647 anti-His antibody – biochemical, small-molecule microarray, 635 nm fluorescence, artefact control for SMM control protein annotation, primary screen (AID 1128); settings: higher = more signal;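 note: score merges feature fluorescence with signal-to-noise for each printed compound spot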
[2] = test system: Human papillomavirus type 1a E7 protein (residues 1-88); test: HPV1a E7 small-molecule binders, primary screen, biochemical, small-molecule microarray, residues 1-88, 635 nm (AID 1129); settings: small-molecule microarray binding, fluorescence 635 nm; higher = more signal
[3] = target: Focal adhesion kinase 1 (Homo sapiens) (UniProt Q05397); test: PTK2 protein binding on printed compound slides – biochemical, small-molecule microarray, 635/667 nm fluorescence, BSA, DTT, primary screen (AID 1130); settings: 635 nm fluorescence, higher = more signal;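 note: composite of spot emission at 667 nm and signal to noise over triplicate slides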
[4] = test system: Fibrinogen (Alexa647-labelled); test: Alexa647-fibrinogen binding to printed small molecules – biochemical, small-molecule microarray, 635/667 nm fluorescence, artefact control for SMM control-protein annotation, profiling panel (AID 1131); settings: fibrinogen-A647 binding fluorescence, higher = more signal;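 note: z-score merges 667 nm fluorescence with per-spot signal-to-noise over triplicate slides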
[5] = target: Follistatin (Homo sapiens) (UniProt P19883); test: FST protein binding to printed compounds – biochemical, small-molecule microarray, 635/667 nm fluorescence, primary screen (AID 1132); settings: 635 nm fluorescence, higher = more signal
[6] = target: Fibroblast growth factor 2 (Homo sapiens) (UniProt P09038); test: basic fibroblast growth factor binding to printed compounds – biochemical, small-molecule microarray, 635/667 nm fluorescence, primary screen (AID 1133); settings: FGF2, fluorescence 635/667, higher = more signal
[7] = JC-1 mitochondrial potential readout, lung cancer cells – cell-based, A549, JC-1 fluorescence, basal, 24 h, 100 nL, profiling panel (AID 1138); settings: higher = more signal;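 note: A549 lung adenocarcinoma cells under basal conditions with no added stimulus; test concentration not given here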
Lefty1 = Lefty1 protein binding to printed compounds – biochemical, small-molecule microarray, 635/667 nm fluorescence, primary screen (AID 1139); settings: fluorescence 635/667, higher = more signal
[8] = test system: wheat germ agglutinin (Triticum aestivum), Alexa647-labelled; test: Alexa647-WGA lectin binding to printed small molecules – biochemical, small-molecule microarray, 635/667 nm fluorescence, artefact control for SMM control-protein annotation, profiling panel (AID 1140); settings: WGA-A647 binding, 635 nm fluorescence, higher = more signal;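 note: score merges 667 nm feature emission with signal to noise over triplicate slides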
[9] = target: Luciferin 4-monooxygenase (Photinus pyralis) (UniProt P08659); test: inhibition of purified Photinus pyralis luciferase – biochemical, luminescence, purified enzyme, 2006 set, primary screen (AID 1141); settings: purified firefly luciferase, SteadyGlo luminescence, 30 min; higher = more signal, called active from +8 up or from −8 down;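 note: cell-free assay with purified firefly luciferase at 100 ng per well in PBS; test concentration not given here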
[10] = test system: Wnt5a (protein binding on small-molecule microarray); test: small molecules binding Wnt5a protein – biophysical, small-molecule microarray, 635/667 nm fluorescence, primary screen (AID 1142); settings: 635 nm fluorescence, higher = more signal;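 note: fluorescence read at 667 nm with signal to noise per printed feature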
[11] = ATP-based viability of Huh7 replicon cells – cell-based, CellTiter-Glo luminescence, basal, 48 h, cytotoxicity control for HCV replication inhibitor project, primary screen (AID 1143); settings: higher = more signal, called active from +8 up or from −8 down;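 note: Huh7 hepatoma cells carrying a hepatitis C replication reporter with no stimulus; test concentration not given here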
[12] = Pseudomonas biofilm growth suppression – PAO1 strain, BacTiter-Glo luminescence, LB-PBS, primary screen (AID 1144); settings: P. aeruginosa PAO1 biofilm, 12 h, higher = more signal
[13] = basal CRE-LacZ reporter activity in PC12 – cell-based, unstimulated, primary screen (AID 1145); settings: no forskolin, luminescence, 4.5 h, higher = more signal, called active from +8 up or from −8 down
[14] = forskolin-driven CRE-LacZ activity in PC12 – cell-based, CRE-LacZ reporter, forskolin-stimulated, primary screen (AID 1146); settings: luminescence, 4.5 h, higher = more signal, called active from +8 up or from −8 down;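 note: PC12 cells with 6xCRE LacZ reporter stimulated by forskolin 10 µM; beta-galactosidase reporter signal reflecting CREB driven transcription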
[15] = target: Streptavidin (Streptomyces avidinii) (UniProt P22629); test: compounds binding control protein streptavidin – biophysical, small-molecule microarray, 635/667 nm fluorescence, artefact control for SMM compound annotation, primary screen (AID 1147); settings: higher = more signal;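 note: signal reflects streptavidin binding to arrayed compounds as a control protein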
[16] = probe aInhba binding on compound microarray – biochemical, small-molecule microarray, 635/667 nm fluorescence, primary screen (AID 1148); settings: higher = more signal;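 note: score merges 667nm spot fluorescence with signal-to-noise for antibody binding to printed compounds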
Torsin-1A (Homo sapiens) [17] = target: Torsin-1A (Homo sapiens) (UniProt O14656); test: TOR1A wild-type binding on microarray – cell lysate, small-molecule microarray, lysate, 635/667 nm, primary screen (AID 1149); settings: COS7 hTOR1A-WT lysate, 635 nm fluorescence, higher = more signal
Torsin-1A (Homo sapiens) [18] = target: Torsin-1A (Homo sapiens) (UniProt O14656); test: torsin A mutant lysate binding on microarrays – cell lysate, small-molecule microarray, COS7 lysate, 635/667 nm fluorescence, primary screen (AID 1150); settings: COS7 hTOR1A mutant lysate, 635 nm fluorescence, higher = more signal;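 note: score pools 667 nm emission and signal to noise measuring lysate protein binding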
[19] = test system: Sonic hedgehog protein (Shh); test: Sonic hedgehog microarray binding compounds – biochemical, small-molecule microarray, 635/667 nm fluorescence, primary screen (AID 1151); settings: 635 nm fluorescence, higher = more signal;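 note: Shh protein binding to compounds spotted on small-molecule microarray slides; score combines spot fluorescence intensity with signal-to-noise across triplicate slides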

Chain of Focal adhesion kinase 1 (Homo sapiens) (Q05397 whole entry, looked up): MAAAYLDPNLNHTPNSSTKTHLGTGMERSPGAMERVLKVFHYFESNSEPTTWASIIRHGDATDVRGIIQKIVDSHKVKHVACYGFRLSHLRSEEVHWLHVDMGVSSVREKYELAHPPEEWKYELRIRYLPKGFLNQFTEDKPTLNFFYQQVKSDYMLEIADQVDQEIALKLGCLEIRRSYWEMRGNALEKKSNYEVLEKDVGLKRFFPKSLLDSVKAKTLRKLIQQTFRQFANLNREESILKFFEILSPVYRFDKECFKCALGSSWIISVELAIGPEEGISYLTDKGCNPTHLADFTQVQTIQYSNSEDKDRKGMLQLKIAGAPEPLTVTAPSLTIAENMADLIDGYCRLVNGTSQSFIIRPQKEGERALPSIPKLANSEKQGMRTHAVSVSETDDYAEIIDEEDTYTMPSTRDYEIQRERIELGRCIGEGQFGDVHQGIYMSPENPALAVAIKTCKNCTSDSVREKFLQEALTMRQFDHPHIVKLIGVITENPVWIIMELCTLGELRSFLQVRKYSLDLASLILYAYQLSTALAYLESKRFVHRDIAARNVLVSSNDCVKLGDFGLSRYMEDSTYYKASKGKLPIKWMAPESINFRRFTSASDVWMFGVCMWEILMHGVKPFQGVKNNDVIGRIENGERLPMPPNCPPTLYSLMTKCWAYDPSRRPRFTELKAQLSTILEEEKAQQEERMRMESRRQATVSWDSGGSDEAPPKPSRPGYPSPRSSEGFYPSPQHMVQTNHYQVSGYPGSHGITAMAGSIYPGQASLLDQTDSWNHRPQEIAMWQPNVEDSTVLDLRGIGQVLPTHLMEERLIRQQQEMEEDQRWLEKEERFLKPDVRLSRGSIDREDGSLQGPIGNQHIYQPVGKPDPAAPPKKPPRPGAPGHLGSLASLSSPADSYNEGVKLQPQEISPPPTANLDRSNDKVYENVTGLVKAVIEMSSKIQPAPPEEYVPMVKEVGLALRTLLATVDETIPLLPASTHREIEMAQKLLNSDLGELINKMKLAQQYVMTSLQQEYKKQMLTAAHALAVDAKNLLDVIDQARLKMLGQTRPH
Chain of Fibroblast growth factor 2 (Homo sapiens) (P09038 whole entry, looked up): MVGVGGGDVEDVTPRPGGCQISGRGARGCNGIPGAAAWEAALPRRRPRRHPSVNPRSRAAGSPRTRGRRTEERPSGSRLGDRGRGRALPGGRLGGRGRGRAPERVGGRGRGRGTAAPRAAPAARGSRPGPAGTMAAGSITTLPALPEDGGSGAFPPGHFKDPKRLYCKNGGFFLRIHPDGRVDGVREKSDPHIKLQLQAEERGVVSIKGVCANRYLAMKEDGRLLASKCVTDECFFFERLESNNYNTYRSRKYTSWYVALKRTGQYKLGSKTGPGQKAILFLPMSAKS
Chain of Torsin-1A (Homo sapiens) (O14656 whole entry, looked up): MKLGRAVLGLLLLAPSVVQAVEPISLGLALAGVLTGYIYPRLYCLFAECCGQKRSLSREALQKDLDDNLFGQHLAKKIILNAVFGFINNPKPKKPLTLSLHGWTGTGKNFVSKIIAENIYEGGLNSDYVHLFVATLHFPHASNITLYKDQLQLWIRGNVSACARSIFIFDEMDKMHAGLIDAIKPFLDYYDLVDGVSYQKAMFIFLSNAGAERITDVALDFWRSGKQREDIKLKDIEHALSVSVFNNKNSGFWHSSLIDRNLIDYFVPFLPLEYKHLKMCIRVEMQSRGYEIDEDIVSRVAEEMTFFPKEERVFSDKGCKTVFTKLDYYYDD
Chain of Follistatin (Homo sapiens) (P19883 whole entry, looked up): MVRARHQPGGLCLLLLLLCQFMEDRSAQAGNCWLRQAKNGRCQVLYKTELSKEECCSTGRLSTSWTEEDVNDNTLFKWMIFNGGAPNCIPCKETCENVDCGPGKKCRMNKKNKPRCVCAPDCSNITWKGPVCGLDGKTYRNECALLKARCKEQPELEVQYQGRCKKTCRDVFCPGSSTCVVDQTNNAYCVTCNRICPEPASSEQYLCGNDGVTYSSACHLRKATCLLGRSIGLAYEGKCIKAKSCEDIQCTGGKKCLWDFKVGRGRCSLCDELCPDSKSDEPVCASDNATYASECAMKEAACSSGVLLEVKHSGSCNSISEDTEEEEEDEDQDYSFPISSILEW
Chain of Streptavidin (Streptomyces avidinii) (P22629 whole entry, looked up): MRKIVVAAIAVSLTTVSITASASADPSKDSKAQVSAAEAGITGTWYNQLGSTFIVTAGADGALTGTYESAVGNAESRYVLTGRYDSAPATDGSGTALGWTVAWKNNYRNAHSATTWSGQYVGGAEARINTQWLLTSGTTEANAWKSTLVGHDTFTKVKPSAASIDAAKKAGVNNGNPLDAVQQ
Chain of Luciferin 4-monooxygenase (Photinus pyralis) (P08659 whole entry, looked up): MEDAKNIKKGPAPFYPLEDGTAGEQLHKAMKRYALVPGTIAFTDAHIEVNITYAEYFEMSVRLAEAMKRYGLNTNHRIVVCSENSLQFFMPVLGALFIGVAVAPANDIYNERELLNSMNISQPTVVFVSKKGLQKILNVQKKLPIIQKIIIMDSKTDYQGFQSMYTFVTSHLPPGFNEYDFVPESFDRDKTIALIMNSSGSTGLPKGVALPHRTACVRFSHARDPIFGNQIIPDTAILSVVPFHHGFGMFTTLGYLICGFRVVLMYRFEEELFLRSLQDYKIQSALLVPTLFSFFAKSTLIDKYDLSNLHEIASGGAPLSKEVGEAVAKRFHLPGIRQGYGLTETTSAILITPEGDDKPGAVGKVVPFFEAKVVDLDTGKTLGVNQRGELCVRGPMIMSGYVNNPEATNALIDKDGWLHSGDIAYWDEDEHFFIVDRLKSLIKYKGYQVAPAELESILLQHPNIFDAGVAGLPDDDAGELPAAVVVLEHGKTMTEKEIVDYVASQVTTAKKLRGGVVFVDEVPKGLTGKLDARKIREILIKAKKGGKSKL

Compound | composite z-score [1] | composite z-score [2] | composite z-score [3] | composite z-score [4] | composite z-score [5] | composite z-score [6] | z-score [7] | composite z-score (Lefty1) | composite z-score [8] | z-score [9] | composite z-score [10] | z-score [11] | z-score [12] | z-score [13] | z-score [14] | composite z-score [15] | composite z-score [16] | composite z-score (Torsin-1A (Homo sapiens) [17]) | composite z-score (Torsin-1A (Homo sapiens) [18]) | composite z-score [19]
CN1C(=O)C2C=CC(C(O)C3=C[C@H]4C[C@@H](C3)C4(C)C)N(Nc3ccc([N+](=O)[O-])cc3[N+](=O)[O-])C2C1=O (stereo not given in full) | 1.45 | 1.16 | 0.588 | 0.978 | 1.07 | 0.0958 | 0.731 | 0.181 | 1.02 | -0.88 (inactive) | 0.325 | -0.119 (inactive) | -0.184 (inactive) | 0.443 (inactive) | -0.946 (inactive) | 1.56 | 0.421 | 0.124 | 0.566 | 0.0842
CCCNC(=O)[C@@]1(C)c2ccccc2C(=O)N(Cc2ccc(OC(F)(F)F)cc2)[C@H]1c1ccc(CO)cc1 | -0.607 | 1.11 | 0.275 | 0.264 | 0.778 | 0.557 | 1.07 | -0.526 | 0.419 | -0.166 (inactive) | -0.0508 | -2.65 (inactive) | 0.28 (inactive) | -0.0259 (inactive) | -0.326 (inactive) | -0.456 | 0.249 | 0.243 | 0.6 | 0.628
CCCCCN1CC=CC23O[C@@H]4C=CCCOC(=O)C4[C@H]2C(=O)N(CCCO)[C@@H]3C1=O (stereo not given in full) | 0.199 | -0.388 | -0.572 | -0.677 | -0.182 | -0.311 | -0.891 | -0.364 | 0.0083 | 0.126 (inactive) | -0.309 | -2.45 (inactive) | -1.06 (inactive) | -0.492 (inactive) | -0.285 (inactive) | -0.559 | -0.128 | -0.0271 | -1.09 | 0.4
COC(=O)[C@@]1(Cc2ccccc2)[C@H]2c3cc(C(=O)N(C)C)n(Cc4cc(F)c(F)c(F)c4)c3C[C@H]2CN1C(=O)c1ccccc1 | 2.19 | 1.22 | 0.692 | 0.832 | 0.83 | -0.311 | -0.322 | -0.807 | 0.418 | 1.78 (inactive) | 0.312 | -3.19 (inactive) | 0.301 (inactive) | 0.0109 (inactive) | -0.214 (inactive) | 0.773 | 0.681 | 0.0663 | 0.12 | -0.578
O=C1O[C@@H](c2ccccc2)[C@@H](c2ccccc2)N2[C@@H](c3ccc(O)cc3)[C@]3(C(=O)Nc4ccccc43)[C@@H](C(=O)N3CCCCCCC3)[C@H]12 | 2.96 | 1.23 | 1.22 | 0.827 | 1.43 | 1.64 | 0.48 | 1.6 | 1.46 | 1.04 (inactive) | 1.36 | -2.61 (inactive) | -0.279 (inactive) | 0.0384 (inactive) | 0.276 (inactive) | 2.93 | 1.98 | 1.91 | 1.8 | 2.02
